This is part of a sample that, as a whole, favours compounds with a hit. Of some 79,000 tested, about 15% had one in any assay. The source made the active and inactive calls. Rule as the data show it: active = growth inhibition above about 70%; inactive = the rest.
Assays:
[1] = NCI Yeast Anticancer Drug Screen. Data for the wt1 strain (AID 149);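 also: 0% = growth of vehicle-treated wt1 cultures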; details: S. cerevisiae wt1 strain (SPY 50644) growth inhibition, active compounds read high
Summary of the method: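 wt1 yeast, compound-treated; % growth inhibition vs vehicle control.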

[2] = NCI Yeast Anticancer Drug Screen. Data for the rad50EPP+ strain (AID 151);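 also: 0% = growth of vehicle-treated control cultures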; details: S. cerevisiae rad50 mutant strain, active compounds read high
Summary of the method: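 Read-out is yeast growth inhibition relative to vehicle; cells used were the rad50EPP+ strain.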

[3] = NCI Yeast Anticancer Drug Screen. Data for the mgt1 strain (AID 153); details: S. cerevisiae mgt1 mutant growth inhibition, active compounds read high
Summary of the method: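 Measured: inhibition of mgt1 yeast growth by compound, normalized to vehicle-treated cultures.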

[4] = NCI Yeast Anticancer Drug Screen. Data for the rad50 strain (AID 155);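 also: 0% = growth of vehicle-only cultures of the same strain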; details: S. cerevisiae rad50 strain growth inhibition, active compounds read high
Summary of the method: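 Genetically altered yeast (DNA repair pathway); compound treatment; growth inhibition vs vehicle ctrl.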

[5] = NCI Yeast Anticancer Drug Screen. Data for the mec2-1 strain (AID 157); details: S. cerevisiae mec2-1 strain, active compounds read high
Summary of the method: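 Using mec2-1 yeast: add compound, measure growth, express inhibition versus vehicle-treated cultures.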

[6] = NCI Yeast Anticancer Drug Screen. Data for the rad14 strain (AID 159);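 also: 0% = growth of vehicle-treated control cultures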; details: S. cerevisiae rad14 strain growth inhibition, active compounds read high
Summary of the method: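 Test compounds were applied to a repair-deficient yeast strain. Its growth was then compared with that of cultures given vehicle alone, and inhibition was expressed relative to those controls.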

[7] = NCI Yeast Anticancer Drug Screen. Data for the sgs1 mgt1 strain (AID 161);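 also: 0% = growth of cultures given vehicle only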; details: S. cerevisiae sgs1 mgt1 strain, active compounds read high
Summary of the method: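 Growth of a repair-deficient yeast mutant was monitored after compound treatment and expressed as inhibition relative to vehicle-treated cultures.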

[8] = NCI Yeast Anticancer Drug Screen. Data for the CLN2oe strain (AID 163);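 also: 0% = growth of vehicle-only control cultures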; details: S. cerevisiae CLN2oe strain, active compounds read high
Summary of the method: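 Whole-cell yeast growth assay. A strain engineered for altered cell-cycle control received compound, and inhibition relative to vehicle-treated cultures was recorded.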

[9] = NCI Yeast Anticancer Drug Screen. Data for the cln2 rad14 strain (AID 165);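 also: 0% = growth equal to vehicle treated cultures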; details: S. cerevisiae cln2 rad14 strain, active compounds read high
Summary of the method: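 Yeast strain cln2 rad14, bearing defects in cell cycle control and DNA repair, serves as the test system; values reflect growth inhibition compared with vehicle.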

[10] = NCI Yeast Anticancer Drug Screen. Data for the bub3 strain (AID 167); details: S. cerevisiae bub3 mutant strain, active compounds read high
Summary of the method: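 Yeast carrying a defined mutation is treated with each compound, and growth is compared with that of vehicle-exposed cells to give inhibition.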

[11] = NCI Yeast Anticancer Drug Screen. Data for the wt2 strain (AID 169);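 also: 0% = growth of vehicle-treated yeast cultures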; details: S. cerevisiae wt2 strain growth inhibition, active compounds read high
Summary of the method: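 Treated yeast vs. vehicle-treated yeast: growth inhibition determined.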

[12] = NCI Yeast Anticancer Drug Screen. Data for the mlh1 strain (AID 171);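 also: 0% = growth of vehicle-treated control cultures of the same strain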; details: S. cerevisiae mlh1 strain growth inhibition, active compounds read high
Summary of the method: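 A yeast strain with a defined genetic lesion serves as the test organism. Cultures receive compound or vehicle, and growth is measured.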

[13] = NCI Yeast Anticancer Drug Screen. Data for the sgs1 strain (AID 173);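 also: 0% = growth of vehicle-only control cultures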; details: S. cerevisiae sgs1 mutant, active compounds read high
Summary of the method: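 A genetically defined yeast mutant is incubated with the test compound, and its growth is compared to that of the same strain given vehicle.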

[14] = NCI Yeast Anticancer Drug Screen. Data for the mlh1 rad18 strain (AID 175); details: S. cerevisiae mlh1 rad18 strain growth inhibition, active compounds read high
Summary of the method: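 Steps: expose repair-defective yeast to compound; measure growth; express inhibition against vehicle-treated controls.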

[15] = NCI Yeast Anticancer Drug Screen. Data for the rad18 strain (AID 177); details: S. cerevisiae rad18 mutant growth inhibition, active compounds read high
Summary of the method: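 Measured value is growth inhibition of a yeast strain bearing a DNA repair alteration, referenced to vehicle-treated cells.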

[16] = NCI Yeast Anticancer Drug Screen. Data for the rad52 strain (AID 147);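 also: 0% = growth of vehicle-treated control cultures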; details: S. cerevisiae rad52 mutant growth inhibition, active compounds read high
Summary of the method: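 Here a repair-compromised yeast strain receives each compound; its growth is then quantified and normalised to vehicle-only controls.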

[17] = at 5.0 µM (retest, dose inferred, filed as 0.5)
[18] = at 50.0 µM (retest, dose inferred, filed as 5.0)

Measured: growth inhibition

COc1ccccc1/C=C\C(=O)C1COCN1 (centres undefined)
active: [1]; at 100.0 µM 99% | [2]; at 33.0 µM 73% | [2]; at 100.0 µM 92% | [3]; at 100.0 µM 99% | [4]; at 33.0 µM 95% | [4]; [18] 82% | [4]; at 50.0 µM 97.2% | [4]; at 100.0 µM 98% | [5]; at 50.0 µM 98.7% | [5]; at 100.0 µM 99% | [6]; at 100.0 µM 99% | [7]; [18] 75% | [7]; at 50.0 µM 84.7% | [8]; at 100.0 µM 98% | [10]; at 50.0 µM 97.3% | [10]; at 100.0 µM 99% | [11]; at 100.0 µM 99% | [12]; at 33.0 µM 83% | [12]; at 100.0 µM 99% | [13]; at 33.0 µM 92% | [13]; at 100.0 µM 99% | [14]; [18] 82% | [14]; at 50.0 µM 99.1% | [15]; at 100.0 µM 98%
inactive: [1]; at 1.2 µM -4% | [1]; at 3.7 µM -4% | [1]; at 11.0 µM -7% | [1]; at 33.0 µM 19% | [2]; at 1.2 µM 11% | [2]; at 3.7 µM 20% | [2]; at 11.0 µM 42% | [3]; at 1.2 µM -1% | [3]; at 3.7 µM -2% | [3]; at 11.0 µM -2% | [3]; at 33.0 µM 53% | [4]; at 1.2 µM 9% | [4]; at 3.7 µM 6% | [4]; [17] -141% | [4]; at 11.0 µM 12% | [5]; at 1.2 µM 4% | [5]; at 3.7 µM 5% | [5]; [17] -49% | [5]; at 11.0 µM 12% | [5]; at 33.0 µM 38% | [5]; [18] 28% | [6]; at 1.2 µM 0% | [6]; at 3.7 µM -1% | [6]; at 11.0 µM 9% | [6]; at 33.0 µM 38% | [7]; [17] -63% | [8]; at 1.2 µM 2% | [8]; at 3.7 µM 1% | [8]; at 11.0 µM 1% | [8]; at 33.0 µM 13% | [9]; [17] -57% | [9]; [18] -60% | [9]; at 50.0 µM 7.45% | [10]; at 1.2 µM 0% | [10]; at 3.7 µM 9% | [10]; [17] -53% | [10]; at 11.0 µM 18% | [10]; at 33.0 µM 69% | [10]; [18] 69% | [11]; at 1.2 µM 2% | [11]; at 3.7 µM 1% | [11]; at 11.0 µM 0% | [11]; at 33.0 µM 37% | [12]; at 1.2 µM 9% | [12]; at 3.7 µM 2% | [12]; at 11.0 µM 12% | [13]; at 1.2 µM 1% | [13]; at 3.7 µM 2% | [13]; at 11.0 µM 18% | [14]; [17] -122% | [15]; at 1.2 µM 0% | [15]; at 3.7 µM 5% | [15]; at 11.0 µM 15% | [15]; at 33.0 µM 67%

CC(C)(CN1CCCCC1)C(=O)/C=C/c1c(Cl)cccc1Cl
inactive: [16]; at 1.2 µM 12% | [16]; at 3.7 µM 35% | [16]; at 11.0 µM 68% | [3]; at 1.2 µM 10% | [3]; at 3.7 µM 37% | [4]; at 1.2 µM 11% | [4]; at 3.7 µM 29% | [4]; [17] 2% | [4]; at 11.0 µM 67% | [5]; at 1.2 µM 16% | [5]; at 3.7 µM 20% | [5]; [17] 14% | [5]; at 11.0 µM 51% | [6]; at 1.2 µM 44% | [6]; at 3.7 µM 54% | [7]; [17] 21% | [8]; at 1.2 µM 30% | [8]; at 3.7 µM 54% | [9]; [17] 55% | [10]; at 1.2 µM 27% | [10]; at 3.7 µM 49% | [10]; [17] 9% | [11]; at 1.2 µM 19% | [11]; at 3.7 µM 28% | [12]; at 1.2 µM 1% | [12]; at 3.7 µM 14% | [12]; at 11.0 µM 38% | [13]; at 1.2 µM 0% | [13]; at 3.7 µM 38% | [14]; [17] 30% | [15]; at 1.2 µM 31% | [15]; at 3.7 µM 57%
active: [16]; at 33.0 µM 98% | [16]; at 100.0 µM 98% | [3]; at 11.0 µM 81% | [3]; at 33.0 µM 98% | [3]; at 100.0 µM 99% | [4]; at 33.0 µM 97% | [4]; [18] 99% | [4]; at 50.0 µM 75.8% | [4]; at 100.0 µM 97% | [5]; at 33.0 µM 94% | [5]; [18] 97% | [5]; at 50.0 µM 83.9% | [5]; at 100.0 µM 97% | [6]; at 11.0 µM 92% | [6]; at 33.0 µM 99% | [6]; at 100.0 µM 99% | [7]; [18] 98% | [7]; at 50.0 µM 86.9% | [8]; at 11.0 µM 79% | [8]; at 33.0 µM 93% | [8]; at 100.0 µM 98% | [9]; [18] 99% | [9]; at 50.0 µM 86.4% | [10]; at 11.0 µM 91% | [10]; at 33.0 µM 98% | [10]; [18] 99% | [10]; at 50.0 µM 88.8% | [10]; at 100.0 µM 98% | [11]; at 11.0 µM 71% | [11]; at 33.0 µM 98% | [11]; at 100.0 µM 98% | [12]; at 33.0 µM 90% | [12]; at 100.0 µM 97% | [13]; at 11.0 µM 73% | [13]; at 33.0 µM 98% | [13]; at 100.0 µM 98% | [14]; [18] 98% | [14]; at 50.0 µM 87.7% | [15]; at 11.0 µM 89% | [15]; at 33.0 µM 98% | [15]; at 100.0 µM 98%

O=C1c2ccccc2N2OC3(N4CCCC4)CCCCC3C12c1ccccc1 (centres undefined)
inactive: [1]; at 1.2 µM 6% | [1]; at 3.7 µM -9% | [1]; at 11.0 µM 16% | [1]; at 33.0 µM 36% | [2]; at 1.2 µM -33% | [2]; at 3.7 µM -38% | [2]; at 11.0 µM -28% | [2]; at 33.0 µM 35% | [4]; at 1.2 µM 5% | [4]; at 3.7 µM -5% | [4]; [17] -35% | [4]; at 11.0 µM 7% | [4]; at 33.0 µM 19% | [4]; [18] -14% | [5]; at 1.2 µM -19% | [5]; at 3.7 µM -7% | [5]; [17] 1% | [5]; at 11.0 µM -25% | [5]; at 33.0 µM -1% | [5]; [18] 23% | [5]; at 50.0 µM 24.9% | [6]; at 1.2 µM -23% | [6]; at 3.7 µM -20% | [6]; at 11.0 µM -27% | [6]; at 33.0 µM -17% | [7]; [17] -9% | [7]; [18] -18% | [8]; at 1.2 µM -9% | [8]; at 3.7 µM -12% | [8]; at 11.0 µM -10% | [8]; at 33.0 µM 4% | [9]; [17] 16% | [9]; [18] 33% | [9]; at 50.0 µM 1.8% | [10]; at 1.2 µM -19% | [10]; at 3.7 µM -13% | [10]; [17] -6% | [10]; at 11.0 µM -2% | [10]; at 33.0 µM 40% | [11]; at 1.2 µM -18% | [11]; at 3.7 µM -17% | [11]; at 11.0 µM -14% | [11]; at 33.0 µM -8% | [12]; at 1.2 µM -46% | [12]; at 3.7 µM -44% | [12]; at 11.0 µM -41% | [12]; at 33.0 µM -10% | [13]; at 1.2 µM -1% | [13]; at 3.7 µM 5% | [13]; at 11.0 µM 7% | [13]; at 33.0 µM 61% | [14]; [17] -33% | [14]; [18] 35% | [14]; at 50.0 µM 18.8% | [15]; at 1.2 µM -9% | [15]; at 3.7 µM -7% | [15]; at 11.0 µM -7% | [15]; at 33.0 µM 15%
active: [1]; at 100.0 µM 98% | [2]; at 100.0 µM 99% | [4]; at 50.0 µM 84.6% | [4]; at 100.0 µM 97% | [5]; at 100.0 µM 98% | [6]; at 100.0 µM 98% | [7]; at 50.0 µM 74.7% | [8]; at 100.0 µM 98% | [10]; [18] 92% | [10]; at 50.0 µM 79.7% | [10]; at 100.0 µM 98% | [11]; at 100.0 µM 88% | [12]; at 100.0 µM 98% | [13]; at 100.0 µM 98% | [15]; at 100.0 µM 98%

Source: PubChem BioAssay (NCI)
